Cycloheximide cs: counter-screen for Shiga toxin inhibitors: cycloheximide protein synthesis inhibition; cell reporter, cycloheximide protein synthesis inhibition counterscreen; max response, %; 300,000 tested, 12% active; in the data active = max response mostly above about 13%, no sharp cut-off; inactive = mostly below about 14%; also: read at 38.3 µM for the half of the compounds with a filed dose; 0% is about no effect
Pf growth 48h: P. falciparum growth inhibition at 48 hours (one generation); P. falciparum luciferase growth in erythrocytes, 48 h; Potency, µM (series often up to 28.7 µM), inactives show top-dose activity change, negative = inhibition, actives largely listed as inhibitors; 310,000 tested, 5.9% active; AID 504832; also: potency is read from the fitted curve at half-maximal effect; % is scaled to controls: 0 for no effect and ±100 for the full control effect
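Here the parasites carry a stable luciferase gene and grow inside erythrocytes in Albumax-based RPMI medium with compound for one erythrocytic cycle. Activity is scored as loss of luminescent signal.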
Pf growth 96h: P. falciparum growth inhibition at 96 hour, primary screen for plastid delayed-death inhibitors | P. falciparum luciferase reporter growth, 96 h | Potency, µM (doses to about 28.7 µM), without a hit: at the highest dose activity change, negative = inhibition, most hits filed as inhibitors | 320,000 tested, 6.9% active | AID 504834; also: potency is read from the fitted curve at half-maximal effect; % is scaled to controls: 0 for no effect and ±100 for the full control effect
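Luminescence readout: decreased luciferase signal marks inhibited growth of reporter-expressing P. falciparum in infected red cells (2% hematocrit, 0.05% parasitemia final), exposed to compound two generations (96 h, 37 C, 5% CO2).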
Shiga toxin inh: inhibitors of Shiga toxin in Vero cells; Vero cells, Shiga toxin protein synthesis inhibition reporter; 290,000 tested, 9.2% active; inhibition, % at 38.7 µM; AID 2315; in the data active = inhibition mostly above about 28%, no sharp cut-off; inactive = mostly below about 43%; also: 0% is about no effect
* marks the source's active call; other numbers are inactive results; i = inactive; ? = inconclusive; nt = no result shown. The list is not random: actives were taken first. Their share in the collection is about 21%. Unless noted, calls follow the shape of the dose curve; as a rule, active = well fitted inhibition curve with a large enough effect; inconclusive = small, poorly fitted or top-dose-only effect, or another doubt; inactive = no such curve, though single readings can be large or run the other way.

SMILES	Cycloheximide cs	Pf growth 48h	Pf growth 96h	Shiga toxin inh
COC(=O)c1cc(O)cc(OC)c1Oc1cc(C)cc(O)c1C(=O)O	-1.7	2.62µM*	-3.9%	1.3
COC(=O)N/N=C\c1ccccc1OC/C=C/c1ccccc1	31.5*	?	9.28µM*	38.5
Cn1nnc(NC(=S)NC(=O)c2cc(Cl)ccc2Cl)n1	-1.0	8.28µM*	4.15µM*	15.4
COc1ccc(CCNC(=O)CNC(=O)Cn2cnc3sc(C)c(C)c3c2=O)cc1OC	-2.9	0.8%	?	22.5
Cn1ccnc1SCC(=O)N1CCc2ccccc21	31.2*	124.1%	3.1%	79.3*
COc1ccc(C(=O)OCC[N+]2(C)CCCCC2)cc1	43.8*	19.5%	6.8%	106.6*
CNS(=O)(=O)c1cc(-c2nnc(Nc3ccc(NC(C)=O)cc3)c3ccccc23)ccc1C	6.4	10.4µM*	?	-5.1
N#CC(C#N)=C1NC2(CCCC2)Cc2ccccc21	-1.6	?	3.29µM*	-16.0
COC(=O)CCC(=O)OC1(C)C(=O)C=C2C=C(C3CC3)N(CCN3CCOCC3)C=C2C1=O (stereo unspecified)	-5.2	?	53.9%	4.4
CCN1CCN(Cc2ccc(NC(=O)c3ccc(C)c(NC(=O)c4c[nH]c5cc(C(F)(F)F)ccc5c4=O)c3)cc2C(F)(F)F)CC1	-5.2	0.586µM*	0.522µM*	-4.3
O=C(Nc1ccccc1)c1nn(-c2ccccc2)c(=O)cc1C(F)(F)F	3.9	30.6%	?	-2.5
N#Cc1nc(-c2cccc(Cl)c2)oc1N1CCC(C(N)=O)CC1	8.2	?	?	-5.3
CCN1C(=O)[C@H]2[C@@H](c3ccc(Cl)cc3)N3C(=O)CN(CC4CC4)C(=O)[C@@]3(C)[C@H]2C1=O	4.0	20.9%	-18.4%	6.0
S=C=Nc1ccccn1	26.7*	?	?	53.5
CC(C)c1ccc2oc(-c3ccc(N)cc3)nc2c1	41.6*	171.9%	-3.1%	117.2*
C[n+]1cccc2c(Br)ccc([O-])c21	-1.1	?	2.33µM*	-7.6
Cc1cc(C)c(NC(=O)/C(=C/c2ccccc2)c2ccccc2)c(C)c1	-3.0	4.15µM*	14.2%	-8.2
CCc1ccc(OCC(=O)NC(NC(=S)Nc2ccccc2C)C(Cl)(Cl)Cl)cc1 (stereo unspecified)	-4.6	?	?	-5.5
CCOC(=O)c1c(C)n(C)c2cc(Br)c(C)cc12	-2.0	nt	16.3%	3.1
CN(CCCN1CCCCC1)C(=O)c1cc(COc2ccc(F)cc2F)on1	-1.6	?	-13.7%	16.3
COC(=O)c1nnn(-c2ccsc2C(=O)OC)c1C(=O)OC	-3.2	13.1%	0.0%	-12.1
COc1cc(C(=O)NCCN2CCN(C(=O)c3cc(OC)c(OC)c(OC)c3)CC2)cc(OC)c1OC	-3.4	40.0%	-9.7%	2.5
Cc1ccc(NC(=O)Nc2cccc(C)n2)cc1	48.9*	98.8%	27.2%	102.9*
Cc1ccccc1Nc1nc(N)nc(COC(=O)CCS(=O)(=O)c2ccccc2)n1	9.9	?	-22.3%	20.0
CC(C)(C)n1nnnc1C(c1cccc(C#N)c1)N1CCC(Cc2ccccc2)CC1 (stereo unspecified)	-2.4	2.62µM*	nt	9.0
SMILES	Cycloheximide cs	Pf growth 48h	Pf growth 96h	Shiga toxin inh
CC(NC(=O)Nc1ccc(Cl)cc1)C1CCCO1 (stereo unspecified)	8.1	72.8%	?	20.0*
Nc1cc(-c2ccccc2)nn1S(=O)(=O)c1ccc(F)cc1	-5.0	nt	10.4µM*	-9.7
CC(C)(C)c1ccc(C(=O)C2CCCN(C(=O)C3CCOCC3)C2)cc1 (stereo unspecified)	-2.0	5.86µM*	-12.0%	-3.6
Nc1ccc2c(c1)COc1ccccc1O2	15.9*	57.6%	22.1%	88.0*
COc1ccccc1NC(=O)N1CCN(c2ccc(F)cc2)CC1	-1.6	-20.6%	2.33µM*	5.0
FC(F)Sc1nc(-c2ccccc2)c(-c2ccccc2)n1C(F)F	3.0	-3.3%	3.29µM*	6.7
O=C(Cc1ccc(Cl)cc1)NCc1ccccc1Cl	49.5*	118.9%	11.7%	115.4
CCOc1ccccc1-c1n[nH]c(=S)o1	-2.6	nt	-1.5%	-5.3
